A selection: hits, their analogues and other compounds. The true share with any hit is near 9.2%.
FLuc counter: qHTS profiling assay for firefly luciferase inhibitor/activator using purifed enzyme and Km concentrations of substrates (counterscreen for miR-21 project); Potency, µM (doses to about 57.5 µM), for the others: at the highest dose activity change, negative = inhibition, actives largely listed as inhibitors; Luciferin 4-monooxygenase (Photinus pyralis), P08659; purified FLuc, Km substrates, luminescence inhibition; 360,000 compounds, 6.9% hits;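 also: plate controls were vehicle for no effect and reference inhibitor for full effect; nearly all actives have a fitted effect of over 55% in size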
Target sequence (P08659 whole entry, looked up): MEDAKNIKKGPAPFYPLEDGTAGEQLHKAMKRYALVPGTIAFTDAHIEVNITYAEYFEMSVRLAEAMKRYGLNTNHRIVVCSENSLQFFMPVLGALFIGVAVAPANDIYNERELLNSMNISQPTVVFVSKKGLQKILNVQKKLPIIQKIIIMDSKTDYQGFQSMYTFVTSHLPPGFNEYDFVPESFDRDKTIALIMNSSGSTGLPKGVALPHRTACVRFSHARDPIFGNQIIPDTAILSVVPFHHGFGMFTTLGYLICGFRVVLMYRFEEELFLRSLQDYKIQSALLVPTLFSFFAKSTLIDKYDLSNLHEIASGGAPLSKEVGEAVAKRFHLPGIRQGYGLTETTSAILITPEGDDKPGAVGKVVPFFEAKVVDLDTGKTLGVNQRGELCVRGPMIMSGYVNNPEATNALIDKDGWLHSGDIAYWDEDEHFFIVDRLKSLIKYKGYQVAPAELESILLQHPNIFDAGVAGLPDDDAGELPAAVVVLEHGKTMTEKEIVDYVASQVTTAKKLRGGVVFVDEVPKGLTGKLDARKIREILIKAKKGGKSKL
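Purified P. pyralis luciferase, 10 nM final, with Km-level 10 uM D-luciferin and 10 uM ATP in 50 mM Tris acetate pH 7.5, 10 mM Mg acetate, 0.01% Tween-20, 0.05% BSA; 6-point qHTS titration about 60 µM downward; luminescence read.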
Rab9 promoter act: qHTS Assay for Rab9 Promoter Activators | Huh7 Rab9 promoter-luciferase reporter, luminescence, 24 h | 320,000 compounds, 2.8% hits | Potency, µM (titrated, usually from 9.22 µM), for the others: at the top dose activation, negative = inhibition, usual class: activators; also: % of control where 0% means no effect; nearly all actives have a fitted effect of over 60% in size
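Stable Rab9-luc Huh7, 1500 cells/well, 2 h settle; cmpd in DMSO, 24 h, 37 °C/5% CO2; luciferase reagent 10 min RT; luminescence.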
ELG1 repair inh: qHTS screen for small molecules that inhibit ELG1-dependent DNA repair in human embryonic kidney (HEK293T) cells expressing luciferase-tagged ELG1 | HEK293T ELG1-luciferase reporter, luminescence, 16 h; DNA damage induced by 5-fluorouridine | Potency, µM (titrated, usually from 46.1 µM), for inactives: top-dose activity change, negative = inhibition, most hits filed as inhibitors | 330,000 compounds, 2.3% hits | AID 504467, 2011; also: % is scaled to controls: 0 for no effect and ±100 for the full control effect; nearly all actives have a fitted effect of over 55% in size
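Reporter activity after DNA damage by 5-fluorouridine is monitored. Compound-treated cells incubate 16 hr at 37 °C, then ONE-Glo is added for 30 min before luminescence reading.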
ELG1 genotoxic: qHTS screen for small molecules that induce genotoxicity in human embryonic kidney (HEK293T) cells expressing luciferase-tagged ELG1; HEK293T ELG1-luciferase reporter, luminescence, 16 h; Potency, µM (titrated, usually from 46 µM), without a hit: at the top dose activity change, positive = activation, actives largely listed as activators; 330,000 compounds, 1.3% hits; AID 504466, 2011; also: % of control where 0% means no effect; nearly all actives have a fitted effect of over 60% in size
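After overnight (16 hr) compound treatment at 37 °C, ELG1-luciferase HEK293T cells were lysed with ONE-Glo; luminescence quantified 30 min later at room temperature.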
NPC1 promoter act: qHTS Assay for NPC1 Promoter Activators | Huh7 NPC1 promoter luciferase reporter, 24 h | 320,000 compounds, 2.4% hits | AID 485313, 2010 | Potency, µM (series often up to 9.22 µM), without a hit: top-dose activation, actives largely listed as activators; also: % of control where 0% means no effect; nearly all actives have a fitted effect of over 60% in size
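Readout is luciferase luminescence, reflecting NPC1 promoter activation in stably transfected Huh7 cells after 24 h compound exposure at 37 °C in reduced-serum medium with 10% FBS.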
SMN2 splice enh: qHTS Assay for Enhancers of SMN2 Splice Variant Expression; HEK293 SMN2-luciferase splicing reporter, luminescence, 30-36 h; 210,000 compounds, 2.8% hits; AID 1458, 2008; Potency, µM (series often up to 46.1 µM), for the others: at the highest dose activity change, positive = activation, hits mostly activators; also: % of control where 0% means no effect; nearly all actives have a fitted effect of over 55% in size
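qHTS luciferase splicing reporter: luminescence rises when SMN2 exon 7 is included in transfected HEK293 cells. Compound exposure lasted 30-36 h at 37C, with 4.5 mM final sodium butyrate as control, followed by a ONE-Glo read.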
* hit, by the source's call; ? = inconclusive; · = no result shown; [ ] = remark or other dose. Calls follow the shape of the dose curve; as a rule, active = well fitted curve in the direction sought with a large enough effect; inconclusive = small, poorly fitted or top-dose-only effect, or another doubt; inactive = no such curve, though single readings can be large; an effect the other way counts as inactive or inconclusive. Potency is read from the fitted curve at half-maximal effect.

SMILES	FLuc counter	Rab9 promoter act	ELG1 repair inh	ELG1 genotoxic	NPC1 promoter act	SMN2 splice enh
CCc1ccc(/C=C2\SC(=S)N(CCCC(=O)Nc3ccc(C(=O)O)cc3)C2=O)cc1	4.8µM*	-33%	?	7%	-22%	·
Cc1c(Cl)cccc1NC(=O)COC(=O)c1c2c(nc3ccccc13)CCN(Cc1ccccc1)C2	-16%	-2%	13µM*	-7%	-9%	·
O=C(CCN1C(=O)/C(=C/c2ccccc2)SC1=S)Nc1cccnc1	-10%	3%	-1%	-1%	0%	·
Cc1ccc2nc(NC(=O)C3CCCN(S(=O)(=O)c4cccc5nonc45)C3)sc2c1 (centres undefined)	-18%	-14%	7.3µM*	-12%	-3%	·
CCN(CC(=O)Nc1c(F)cccc1F)C(=O)CNC(=O)c1ccc(C)s1	15µM*	?	?	26%	?	·
CC(C)Cn1c(/C=C/c2ccc(F)cc2)nc2ccccc21	2.4µM*	·	·	·	·	18µM*
COC(=O)CC1(c2ccccc2)C(=O)c2ccccc2C1=O	6%	0%	0%	2%	-2%	0%
CSc1ccccc1NC(=O)COC(=O)c1ccc(-n2nc(C)cc2C)cc1	·	·	-6%	-1%	·	·
CCNS(=O)(=O)c1ccc(NC(=O)Nc2ccccc2OC)cc1	17µM*	-1%	?	8%	2%	·
Fc1ccc(Nc2nc3ccccc3s2)cc1	7.6µM*	2.5µM*	?	?	?	13µM*
CSc1cccc(NC(=O)c2ccc3c(c2)CCCN3S(C)(=O)=O)c1	12µM*	·	·	·	·	-11%
Cn1cccc1/C=C1\SC(=O)N(c2ccccc2)C1=O	2.4µM*	0.71µM*	?	?	2µM*	11µM*
Cc1cccc(OCCSc2nc(-c3cccs3)nc3cc(=O)[nH]n23)c1	15µM*	·	·	·	·	·
Nc1ccccc1-c1nc2ccccc2s1	11µM*	4µM*	?	?	?	?
N#Cc1ccc(-c2cn3c(n2)SCC3)cc1	19µM*	?	?	?	?	·
Cc1ccc(N=Nc2c(C)[nH][nH]c2=O)c(C)c1	7.6µM*	23%	18%	?	3%	16%
CCOC(=O)c1[nH]c2ccccc2c1NC(=S)Nc1cccc(C)c1	-14%	-3%	?	-2%	15%	-4%
N#C/C(=N\Nc1cccc(F)c1)C(=N)N1CCCCCC1	2.4µM*	0.56µM*	?	?	0.5µM*	13µM*
CCCCC(=O)Nc1ccc(NC(=S)NC(=O)CCCCl)cc1OC	6%	-2%	-8%	2%	-7%	6%
CC1CN(C(=O)c2ccc(NS(=O)(=O)c3ccc(C(C)(C)C)cc3)cc2)CC(C)O1 (centres undefined)	-2%	-5%	-13%	-2%	2%	·
COc1ccc(NC(=O)COC(=O)c2cccc(S(=O)(=O)N(C)C)c2)cc1	-1%	-3%	0%	1%	1%	-8%
Cc1ccc(S(=O)(=O)Nc2ccc(NC(=O)c3c(F)c(F)c(F)c(F)c3F)cc2)cc1	-2%	-1%	?	-3%	-3%	-4%
COc1cc(OC)c(C(=O)O/N=C(\N)c2ccccc2)cc1OC	-16%	-2%[1.84 µM]	11%	8%	0%	·
Cc1cccnc1NC(=O)/C=C/c1ccc2c(c1)OCO2	19µM*	2.8µM*	?	?	2.5µM*	16µM*
Cn1ccc(C(=O)NC(=S)Nc2ccc([N+](=O)[O-])cc2O)n1	12µM*	2.8µM*	?	12µM*	2.2µM*	·
SMILES	FLuc counter	Rab9 promoter act	ELG1 repair inh	ELG1 genotoxic	NPC1 promoter act	SMN2 splice enh
CCOC(=O)C1(Nc2nccs2)Sc2ccccc2NC1=O (centres undefined)	?	-14%	7.3µM*	0%	-25%	-2%
CC(C)NC(=O)c1ccc(COc2cc(Cl)ccc2Cl)o1	-15%	12%	?	-1%	0%	·
Cc1ccc(-c2nc(N)sc2CC(=O)OCC(=O)NCC2CCCO2)cc1 (centres undefined)	-14%	-1%	1%	4%	0%	13%
Cc1cccc(OCCOC(=O)c2c(-c3ccccc3)noc2C)c1	7%	-4%	-18%	-16%	-28%	·
c1ccc(CCNc2nc(-c3ccccn3)cs2)cc1	6.7µM*	2µM*	?	?	3.5µM*	?
Cc1ccc(NC(=O)CSc2n[nH]c(-c3ccncc3)n2)c(C)c1	-4%	2%	4%	4%	-2%	·
O=C(CNC(=O)c1ccc(F)cc1)N/N=C/c1cc(Br)ccc1OCc1ccccc1	2%	-5%	?	-6%	-3%	9%
CC(C)c1ccc(-c2cc(C(=O)N3CCOCC3)c3cc(Br)ccc3n2)cc1	9.5µM*	21%	?	-9%	3%	·
O=C(O)c1ccc(NC(=O)c2ccccc2NC(=O)c2cccc(Br)c2)cc1	11µM*	-2%	10%	5%	-2%	·
CCN(CC(=O)Nc1c(F)cccc1F)C(=O)c1nc2nc(C)cc(C)n2n1	3%	-4%	12%	-1%	1%	·
CCc1ccccc1N1CC(C(=O)Nc2cc(C)on2)CC1=O (centres undefined)	3%	4%	6%	0%	-5%	·
NS(=O)(=O)c1ccc(NC(=O)CSc2nc(Nc3ccccc3)nc(N3CCOCC3)n2)cc1	-3%	-2%	?	-1%	-1%	·
COc1ccc(C(=O)Nc2cc(C)on2)cc1OC	-6%	2%	18%	16%	-3%	·
Cc1nc(C(C)NC(=O)CCc2nnc(CCCc3ccccc3)o2)c(C)s1 (centres undefined)	15µM*	2.8µM*	?	?	?	16µM*
CCc1cccc(C)c1NC(=O)c1cc2ccccc2o1	-5%	·	·	·	·	-29%
CCCCC1(C)OC(=O)C(=Cc2ccc(-c3ccc(Cl)c(C(=O)O)c3)o2)C(=O)O1 (centres undefined)	?	-2%	6%	0%	3%	·
O=C(NCC1CCCN(C(=O)CN2CCCCC2)C1)c1ccccc1Cl (centres undefined)	-19%	10%	?	3%	5%	·
COc1ccc2nc(N3CCOCC3)cc(C)c2c1	5.4µM*	2.8µM*	?	8.2µM*	?	11µM*
O=C(N/N=C/C=C/c1ccccc1[N+](=O)[O-])c1cccnc1	0%	-3%	13%	1%	-1%	·
CC1CCN(c2ccc(-c3cccc(NS(=O)(=O)c4cccs4)c3)nn2)CC1	0.48µM*	·	·	·	·	·
N/C(=N\S(=O)(=O)c1cccs1)c1ccccc1	7%	9%	-1%	-2%	-3%	15%

Source: PubChem BioAssay
